What was measured:
Conditions in all cases: concentration: 1 μM, replicates: in singlicate; n = 1
CDKL2 = system: CDKL2
CDKL3 = system: CDKL3
CDKL5 = system: CDKL5
CHEK1 = system: CHEK1
CHEK2 = system: CHEK2
CIT = system: CIT
CLK1 = system: CLK1
CLK2 = system: CLK2
CLK3 = system: CLK3
CLK4 = system: CLK4
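Note: KINOMEscan kinase panel screen.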

Structure (SMILES)	%Inh (CDKL2) [%]	%Inh (CDKL3) [%]	%Inh (CDKL5) [%]	%Inh (CHEK1) [%]	%Inh (CHEK2) [%]	%Inh (CIT) [%]	%Inh (CLK1) [%]	%Inh (CLK2) [%]	%Inh (CLK3) [%]	%Inh (CLK4) [%]
C[C@H]1CC[C@@H](C(=O)Nc2ccccc2)CN1c1cc(-c2ccc3c(N)n[nH]c3c2)nc(N)n1 [GSK2283293]	17	0	0	0	0	32	18	0	0	21
Cl.Fc1ccccc1COc1ccc(Nc2ncnc3ccc(-c4nnc(C(F)(F)F)o4)cc23)cc1Cl [GW424170]	0	0	0	5	7	11	31	0	4	13
CNc1nccc(-c2c(-c3ccc(F)cc3)ncn2CCCN2CCOCC2)n1 [SB-222516]	6	10	2	0	43	0	4	16	18	3
COc1cc2ncnc(Nc3ccc(OCc4ccccc4Br)c(Cl)c3)c2cc1OC.Cl [GI261590]	26	2	0	0	47	29	28	0	0	17
N#Cc1ccc(Oc2ccc(Nc3ncnc4cc[nH]c34)cc2Cl)cc1	15	3	14	4	19	22	25	19	3	21
C[C@@H]1CCN(C(=O)CO)C[C@@H]1N(C)c1ncnc2[nH]ccc12	2	0	0	0	1	0	3	6	0	0
O=c1cc(N2CCOCC2)nc2n(Cc3cccc(Cl)c3)ccn12 [GSK2296823]	26	0	4	18	0	10	47	1	20	24
CC(=O)Nc1n[nH]c2ncc(-c3ccccc3)cc12 [SB-548492]	6	0	0	0	1	4	41	19	32	27
CC(C)(C)c1ccc(-n2cnc3c(N)ncnc32)cc1 [SKF-97263]	0	0	0	34	0	31	36	20	19	50
c1ccc(-c2ccc3c(-c4ccnc(Nc5ccc6c(c5)OCCO6)n4)cnn3n2)cc1 [GW818941]	16	0	0	0	0	6	52	42	0	58
Fc1cccc(COc2ccc(Nc3ncnc4nn5ccccc5c34)cc2Cl)c1 [GW689066]	1	0	0	0	28	0	9	0	0	0
Cc1ccc(O)cc1Nc1cc(C(F)(F)F)nc2ccc(-c3ccncc3)cc12 [GW630823]	0	0	0	34	0	0	40	16	0	20
O=C(CCO)NCCn1ccc2ncnc(Nc3ccc(Oc4cccc(C(F)(F)F)c4)c(Cl)c3)c21	9	0	0	0	0	0	1	0	0	5
COc1ccc(NC(=O)Nc2ccc(C)c(-c3ccc(C(=O)Nc4ccncc4)cc3)c2)cc1 [GSK1398475]	30	0	0	11	0	69	28	0	4	5
CCn1c(-c2ccncc2)nc2cnccc21 [SB-735216]	0	25	4	0	0	0	16	0	0	16
FC(F)(F)c1ccc(-c2cc(-c3c[nH]nc3-c3ccccn3)ccn2)cc1 [GW599550]	21	0	0	0	16	37	8	4	5	29
Nc1nc(-c2ccc3c(N)n[nH]c3c2)cc(N2CCC[C@@H](C(=O)Nc3ccccc3)C2)n1.O=C(O)C(F)(F)F.O=C(O)C(F)(F)F [GSK2288359]	6	0	2	0	0	23	45	29	8	21

Structure (SMILES)	%Inh (CDKL2) [%]	%Inh (CDKL3) [%]	%Inh (CDKL5) [%]	%Inh (CHEK1) [%]	%Inh (CHEK2) [%]	%Inh (CIT) [%]	%Inh (CLK1) [%]	%Inh (CLK2) [%]	%Inh (CLK3) [%]	%Inh (CLK4) [%]
CNc1nccc(-c2c(-c3ccc(F)cc3)ncn2C2CCN(C)CC2)n1 [SB-222903]	0	0	0	0	6	53	0	3	12	0
Cn1ccc2ncnc(Nc3ccc(Oc4cccc(Cl)c4)c(Cl)c3)c21	23	26	23	2	7	0	0	0	0	1
CCc1nc(-c2cccc(N(C)S(=O)(=O)c3ccccc3)c2)c(-c2ccnc(Nc3ccc(N4CCN(C(C)=O)CC4)nc3)n2)s1 [GSK1645895]	47	0	4	7	0	31	25	12	27	0
Cc1ccc(NC(=O)c2cccc(C#N)c2)cc1-c1ccc(C(=O)Nc2ccncc2)cc1 [GSK1398463]	40	0	11	19	0	47	29	0	23	24
Nc1n[nH]c2nnc(-c3ccccc3)cc12 [SB-517389]	18	69	0	10	0	29	43	32	19	19
O=C(Nc1n[nH]c2nc(-c3ccco3)c(Br)cc12)c1ccc(CN2CCCC2)cc1.O=C(O)[C@H](O)[C@@H](O)C(=O)O [SB-742352]	62	0	0	0	0	0	16	12	0	8
Nc1nccc2scc(-c3ccc4c(c3)CCN4C(=O)Cc3cc(F)ccc3F)c12 [GSK2587663]	17	0	0	8	10	27	24	0	93.5	19
Nc1nc(-c2ccccn2)c(-c2ccnc3ccccc23)s1 [GW548057]	24	0	0	0	46	6	14	16	30	40
COC(=O)c1c(-c2ccccc2)c2cc(Cl)ccc2c(=O)n1Cc1ccc(S(C)(=O)=O)cc1	0	0	33	0	10	4	3	0	10	10
Fc1ccc(-c2ncn(CCCNCc3ccccc3)c2-c2ccncc2)cc1	0	1	21	17	0	27	33	1	0	0
Cc1ccc(C)c(NC(=O)NCCNc2ccnc(Nc3ccc(F)cc3)n2)c1 [GSK1379878]	0	0	0	5	0	8	23	0	0	0
CSc1ccc(NC2=C(c3ccccc3Cl)C(=O)NC2=O)cc1 [SB-342411]	14	0	0	0	0	23	74	88	43	53
Fc1cccc(COc2ccc(Nc3ncnc4cc[nH]c34)cc2Cl)c1	14	11	15	10	13	19	7	16	10	0
CN1c2ccc(-c3ccc(C(=O)NCCO)cc3)cc2-c2[nH]ncc2S1(=O)=O	0	1	0	0	65	2	44	86	25	40
Cl.Cn1ccc(-c2cccc(Nc3ccnc4cc(-c5nccs5)ccc34)c2)n1 [GW525701]	61	0	0	24	0	3	1	0	0	37
Clc1cc(Nc2ncnc3cc[nH]c23)ccc1OCc1ccccn1	0	31	8	14	13	18	13	0	5	7

Reference: publication PMC5540273 (PLoS ONE, 2017)
